Data taken from PubChem BioAssay AID1778 (Sanford-Burnham Center for Chemical Genomics, 2009).
Hit rate of the full screen: of about 290,000 compounds, about 260 (0.09%) were called active. Cut-off read from the data, not from the text of the source: active = inhibition above about 50%; inactive = the rest. The sample as a whole holds a higher share of actives than the screen did. Measured potencies and affinities stand elsewhere.

These compounds were tested against Kappa-type opioid receptor (Homo sapiens) (UniProt P41145) (assay: kappa opioid receptor blockers – cell-based, luminescence, uHTS (AID 1778)). Settings: KOR beta-arrestin recruitment, antagonist mode, active compounds read high; at 10 µM unless noted.
Chain of Kappa-type opioid receptor (Homo sapiens) (P41145 whole entry, looked up): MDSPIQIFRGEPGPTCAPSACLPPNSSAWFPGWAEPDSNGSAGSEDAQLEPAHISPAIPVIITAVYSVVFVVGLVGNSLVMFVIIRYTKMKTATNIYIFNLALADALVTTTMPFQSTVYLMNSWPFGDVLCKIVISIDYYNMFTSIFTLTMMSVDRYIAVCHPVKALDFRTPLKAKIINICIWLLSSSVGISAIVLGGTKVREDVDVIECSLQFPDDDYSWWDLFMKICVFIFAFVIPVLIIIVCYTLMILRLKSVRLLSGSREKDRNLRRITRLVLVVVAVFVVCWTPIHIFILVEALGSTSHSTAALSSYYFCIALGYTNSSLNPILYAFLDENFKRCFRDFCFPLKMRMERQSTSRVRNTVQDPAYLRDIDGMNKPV

inhibition, inactive:
COc1ccc(S(=O)(=O)N2CCN(c3ccccn3)CC2)cc1[N+](=O)[O-] 5.2%
O=C(NCc1ccco1)c1cccc(C(F)(F)F)c1 -35.4% [at 20 µM]
COc1cc(Br)cc(-c2nc3c(c(=O)[nH]c(=O)n3Cc3ccccc3)n2C)c1O 7.6%
O=C(CCN1C(=O)[C@@H]2Cc3ccccc3CN2C1=O)N[C@H](Cc1ccccc1)C(=O)O -10% [at 20 µM]
Cc1ccc(NC(=O)C2CCN(S(=O)(=O)c3ccc4c(c3)NC(=O)C(C)S4)CC2)c(C)c1 (stereo unspecified) 11.1%
CCc1nc(N2CCN(C(C)=O)CC2)c2c3c(sc2n1)CC(C(C)(C)C)CC3 (stereo unspecified) -42.9% [at 20 µM]
O=Cc1s/c(=N\S(=O)(=O)c2ccccc2)n(CCCCl)c1Cl -16.2%
CCOc1ccccc1C(=O)NC1CC2CCCC(C1)N2Cc1ccccc1 (stereo unspecified) 5.8%
COc1ccc(CNC(=O)C2CCC(CNS(=O)(=O)c3ccc(C)cc3)CC2)cc1 (stereo unspecified) 5.5%
Oc1ccc(CN2CCCCC2)c2cccnc12 -7.4%
O=C(N/N=C/c1ccccn1)c1ccccc1 30.7%
O=C(C1=C[C@H](c2ccccc2)C[C@H](OCc2ccc(CO)cc2)O1)N1CCN(Cc2ccc3c(c2)OCO3)CC1 -13%
COc1ccc(C(=O)N/N=C(\C)CC(=O)Nc2ccccn2)cc1OC 3.4%
C/C=N/NC(=O)CCNC(=O)c1ccccc1 -40%
CC1=NN(c2ccc(C)cc2)C(=O)/C1=C\C=C\c1ccccc1 -74.7%
C[C@@H]1CCC[C@]2(O[C@H](CCO)C[C@H](O)[C@H]2O)O1 47.9%
Cc1cccc(NC(=O)COC(=O)c2ccccc2SCC(=O)N2CCCC2)c1 30.1%
COc1cc(/C=C2\SC(=S)N(NC(=O)c3ccc(O)cc3)C2=O)ccc1O 47.2%
CCN(CC)S(=O)(=O)c1ccc(C(=O)NCC(=O)N/N=C/c2ccccc2OC)cc1 -11.7%
Cc1cccc(Cc2cnc(NC(=O)c3ccc(C)o3)s2)c1 -9.9%
Cc1c(Nc2cc(N3CCOCC3)c3nonc3c2[N+](=O)[O-])c(=O)n(-c2ccccc2)n1C 25.4%
CCOc1ccc(/C=C2/SC(=S)N(C(C(=O)O)c3ccccc3)C2=O)cc1OCC (stereo unspecified) -34.9%
CC(=O)c1ccc(NC(=S)N2CCCC(CO)C2)cc1 (stereo unspecified) 35.3%
COC(=O)c1ccc(OC(=O)c2cccnc2SC)cc1 -3.6%
N=C1SC(c2ccccc2)C(=O)N1c1ncc(Cc2ccccc2)s1 (stereo unspecified) 1.3%
CC(CCc1ccccc1)NC(=O)COC(=O)c1ccc(S(C)(=O)=O)c([N+](=O)[O-])c1 (stereo unspecified) 18.3%
COc1ccc(CNC(=O)C2CCC(=O)N(CCCN3CCCC3=O)C2)c(OC)c1 (stereo unspecified) -21.5%
CCOc1ccc(C(=O)NCC(=O)OCC(=O)N2CCCCC2)cc1 -18.2%
Cc1ccc(C(=O)CC(=O)c2ccccc2)cc1 -30.1% [at 20 µM]
Cc1ccc(N2CCCn3c2nc2c3c(=O)n(CCN3CCOCC3)c(=O)n2C)cc1 -16.1%
CCN(CC)CCn1c2ccccc2c2cnc(N=CN(C)C)c(C#N)c21 -24.3%
COc1cccc(NC(=O)CSc2nc3ccccc3n2C)c1 2.2%
N=C1C(c2nc3ccccc3s2)=C(O)CN1CCCO 5.8%
CCOc1ccc(C(=O)C(CCC(CN(C)C)C(=O)c2ccc(OCC)cc2)CN(C)C)cc1 (stereo unspecified) 15.2%
Cc1cccc(Cc2cnc(N3C(=N)SC(c4ccccc4)C3=O)s2)c1 (stereo unspecified) -7.2%
COc1ccc(-c2nc(C)sc2CC(=O)O)cc1 -5.7%
COc1ccc(C)cc1N(C(=O)c1ccco1)C(C(=O)NC1CCCC1)c1ccc(N2CCOCC2)cc1 (stereo unspecified) 5.8%
O=C(CC1C(=O)NCCN1Cc1ccccc1C(F)(F)F)NCCc1ccccn1 (stereo unspecified) -9.9% [at 20 µM]
COC(=O)c1cccc(-n2c(=O)n(Cc3ccccc3)c(=O)c3[nH]cnc32)c1C 23.8%
CCOc1ccccc1N(C(=O)c1snc(C(N)=O)c1N)C(C(=O)NC1CCCC1)c1cccs1 (stereo unspecified) -14.9%
C(=C\c1ccccc1)/CSc1ccccn1 -4.7%
CC(=O)c1sc(-c2ccccc2)cc1N 4.5%
CCc1cc2c(=O)[nH]c(Cc3ccccc3)nc2s1 -15.3%

inhibition, active:
O=C1C(Cl)=C(Nc2ccc3cn[nH]c3c2)C(=O)c2ccccc21 76.4%
COc1ccccc1N1CCN(Cc2cc(Br)c(O)c3ncccc23)CC1 63.3%
CCn1c(O)c(N=NC(=S)NCC2CCCO2)c2ccccc21 (stereo unspecified) 60.6%
